In all, about 59,000 compounds went through this assay and about 6,200 (11%) were called active. Inconclusive results (about 9%) are left out. Cut-off read from the data, not from the text of the source: active = max dye-equivalent concentration above about 10 nM; inconclusive = mostly about 1.1 nM to 9.6 nM; inactive = weaker than that. The entries come from a sample that favours actives as a whole.
assay: qHTS Assay for Spectroscopic Profiling in 4-MU Spectral Region; conditions: compound autofluorescence, 340/450 nm, 4-MU equivalents; stronger effect = higher value
How it was run: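 Compounds in 100 mM Tris, pH 8.0, sat 15 min at room temperature before fluorescence was read at 340 nm excitation/450 nm emission; a per-plate six-point 4-MU standard curve converted signals to dye-equivalent concentration at each compound concentration.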

| SMILES | max dye-equivalent concentration |
| --- | --- |
| CCCC(=O)Nc1cc(OCC)c(NC(=O)NC2CCCCC2)cc1OCC | inactive |
| Cc1ccc(C(=O)CSc2nnc(Cn3nnc4ccccc43)n2C)cc1 | inactive |
| Cc1ccc2cccc(S(=O)(=O)N3CCN(c4ccccc4F)CC3)c2n1 | inactive |
| Cn1c(=O)c2c(ncn2CC(=O)N2CCN(c3ccccc3)CC2)n(C)c1=O | inactive |
| O=C(NC1CCCCC1)N1CCc2[nH]c3ccccc3c2C1 | inactive |
| Cn1cccc1C(=O)N1CCC2(CC1)CN(c1cccc(-c3ccccc3)c1)C2 | inactive |
| CCOC(=O)C1CCCN(C(=O)c2cncc(Br)c2)C1 (stereo not drawn) | inactive |
| CC(=O)Nc1ccc(N2CCOCC2)c(C(=O)Nc2cccc(C)c2)c1 | inactive |
| CCc1nnc(NC(=O)c2nc3nccc(C)n3n2)s1 | inactive |
| O=C(Nc1ncc2c(n1)CC(c1ccco1)CC2=O)c1ccc(Cl)cc1 (stereo not drawn) | inactive |
| COc1ccc(F)cc1S(=O)(=O)Nc1ccc2c(c1)OCO2 | inactive |
| O=C(Cn1nnc(-c2ccccc2)n1)NCc1ccc2c(c1)OCO2 | inactive |
| COc1ccc(OCC(=O)N2CCN(C(=O)COc3ccccc3)CC2)cc1 | inactive |
| Cc1ccc(-c2noc(-c3ccccc3C(=O)NCC3CCCO3)n2)cc1 (stereo not drawn) | inactive |
| c1ccc(-c2[nH]ncc2-c2nc3ccccc3[nH]2)cc1 | inactive |
| Cc1noc(C)c1-c1cc(NCc2cccnc2)ncn1 | inactive |
| COc1ccc(-c2cc3ccc(OCc4nn[nH]n4)cc3oc2=O)cc1 | 8100 nM (active) |
| Nc1nnnn1/N=C/c1cccs1 | inactive |
| CCCn1nnc2sc3c(c2c1=O)CCC(C)C3 (stereo not drawn) | 33 nM (active) |
| O=C(CN1CCOCC1)Nc1ccc(NC(=O)CN2CCOCC2)c(Cl)c1 | inactive |
| Cn1c(-c2ccc(F)cc2)cnc1SCC(=O)NCc1ccco1 | inactive |
| Cc1ccn2cc(-c3nonc3C)cc2c1 | inactive |

| SMILES | max dye-equivalent concentration |
| --- | --- |
| CN1C(=O)C[C@H](c2ccccc2)C1=O | inactive |
| Cc1nn(-c2ccccc2)c2c1C(=O)NC(=O)C(C)(C)C2 | inactive |
| CCOC(=O)C1C(=O)OC2(CCCC2)C1C(=O)OCC (stereo not drawn) | inactive |
| CCC(=O)Nc1sc(C(=O)N2CCCCC2)c(C)c1C#N | inactive |
| CS(=O)(=O)N(CC(=O)N1CCN(Cc2ccc3c(c2)OCO3)CC1)c1ccc2c(c1)OCO2 | inactive |
| COc1ccc(OCC(=O)N2CCN(C(=O)c3cccs3)CC2)cc1 | inactive |
| COCCCNC(=O)CSc1nc2ccc(N3CCOCC3)cc2c(=O)n1CCc1ccccc1 | 54 nM (active) |
| CC(=O)Oc1ccc2c(C)c(CC(C)O)c(=O)oc2c1 (stereo not drawn) | 15000 nM (active) |
| Cc1cccc(Cn2c(SCCO)nc3c2c(=O)n(C)c(=O)n3C)c1 | inactive |
| Cc1cccc(N)c1SC1CCCCC1O (stereo not drawn) | inactive |
| O=S(=O)(c1cccs1)N1CCN(Cc2ccccc2)CC1 | inactive |
| O=C(O)C1CCCN1S(=O)(=O)c1ccc2c(c1)CCC2 (stereo not drawn) | inactive |
| Cn1c(=O)n(C)c(=O)n(CC(=O)N2CCCCC2)c1=O | inactive |
| c1ccc(-c2cc(-c3nnc4sc(-c5ccccn5)nn34)[nH]n2)cc1 | inactive |
| CCN(C(=O)CSc1ncn[nH]1)c1cccc2ccccc12 | inactive |
| CC1CCCCN1CC(=O)NCc1ccc2c(c1)OCO2 (stereo not drawn) | 51 nM (active) |
| CCCCCC(=O)Nc1ccc2oc(-c3ccncc3)nc2c1 | 23 nM (active) |
| CCn1ccnc1C[C@@H]1COc2ccccc2O1 | inactive |
| COc1ccc(CNc2ncncc2-c2ccccc2C)c(OC)c1 | inactive |
| CCCn1c(=O)c2[nH]c(-c3ccc(OCC(=O)NCCN)cc3)nc2n(CCC)c1=O | inactive |
| CN1C(=O)c2ccc(NC(=O)C3CCCCC3)cc2C1=O | 230 nM (active) |
| O=C(CN1CCOCC1)N1CCCc2c1c(=O)oc1ccc(OCc3ccccc3)cc21 | 45 nM (active) |

| SMILES | max dye-equivalent concentration |
| --- | --- |
| Cc1ccc(-n2nc(-c3ccco3)cc2C(=O)NCc2cccnc2)cc1 | inactive |
| CCN(CC)S(=O)(=O)c1cccc(C(=O)NCC(=O)OCC(=O)NCc2ccccc2)c1 | inactive |
| COc1ccc(Cl)cc1S(=O)(=O)N1CCN(CC(=O)C(C)(C)C)CC1 | inactive |
| Cc1cc(=O)[nH]c(SCC(=O)N2c3ccccc3CC2C)n1 (stereo not drawn) | inactive |
| O=C1NC(=O)[C@@](Cc2ccccc2)(c2cccnc2)N1 | inactive |
| COC(=O)C1=C(C)OC(N)=C(C#N)C1c1cc(OC)ccc1OC (stereo not drawn) | inactive |
| CO[C@@H]1/C=C\O[C@]2(C)Oc3c(C)c(O)c4c(O)c(c(CN(C)C)c(O)c4c3C2=O)NC(=O)/C(C)=C\C=C[C@@H](C)[C@@H](O)[C@H](C)[C@@H](O)[C@H](C)[C@H](OC(C)=O)[C@@H]1C | inactive |
| NC[C@@H]1O[C@H](O[C@@H]2[C@H](O[C@@H]3O[C@H](CO)[C@@H](COC[C@H]4O[C@@H](CN)[C@@H](O)[C@@H](O)[C@@H]4N)[C@@H]3O)[C@@H](O)[C@@H](N)C[C@H]2N)[C@@H](N)[C@H](O)[C@@H]1O | inactive |
| CC(=O)O[C@]1(C(C)=O)CC[C@@H]2[C@@H]3C=C(C)C4=CC(=O)CC[C@@]4(C)[C@H]3CC[C@]21C | inactive |
| O=C(O)CSCNC(=O)CC12CC3CC(CC(C3)C1)C2 | inactive |
| CC1(C)NC(=O)N(CCOc2cccc(Oc3ccccc3)c2)C1=O | inactive |
| O=c1c(-c2cc(F)cc(F)c2)nc2cnc(Oc3ccccc3)nc2n1C[C@H]1CCCO1 | 12 nM (active) |
| N#Cc1c2c(c(N3CCN(CCO)CC3)n3c1nc1ccccc13)CCCC2 | 26 nM (active) |
| COC(=O)c1cn(CC(=O)NCc2cccs2)c2ccccc12 | inactive |
| Cc1nc(NC(CC(C)C)C(=O)O)c2nc(C)oc2n1 (stereo not drawn) | inactive |
| Cc1cnc(CNc2ncncc2-c2ccccc2Cl)cn1 | inactive |
| COC(=O)COc1ccc(S(=O)(=O)Nc2ccc(NC(C)=O)cc2)cc1 | inactive |
| Cn1c(=O)c2c(nc(CN3CCOCC3)n2Cc2ccccc2)n(C)c1=O | inactive |
| Cc1ccc(Oc2ccc(N)cc2)cc1 | inactive |
| Cc1ccc(C(=O)Nc2ccccc2C(=O)NC2CCCCC2)cc1S(=O)(=O)N1CCOCC1 | inactive |
| O=C(CNCCO)NC12CC3CC(CC(C3)C1)C2 | inactive |
| O=C(Cc1c(F)cccc1Cl)N1CCN(C(=O)c2ccco2)CC1 | inactive |

| SMILES | max dye-equivalent concentration |
| --- | --- |
| COc1ccccc1Nc1ncc(C(C)=O)c(C)n1 | inactive |
| COc1ccc(Oc2ncc3nc(-c4ccc(F)cc4)c(=O)n(C)c3n2)cc1 | inactive |
| Cc1ccc(NC(=O)CS(=O)CC(=O)N(c2ccccc2)C(C)C(=O)NC2CCCC2)cc1 (stereo not drawn) | inactive |
| CC(=O)OCc1cc(=O)n(C)c(=O)n1C | inactive |
| CC(C(=O)O)N1C(=O)c2cccc3cccc1c23 (stereo not drawn) | 15 nM (active) |
| CCOc1ccc(N=NS(=O)(=O)O)cc1 | inactive |
| CN1CCN(CCCNC(=O)c2cc3c(=O)oc4ccccc4c3s2)CC1 | inactive |
| COc1cccc(Oc2ccc(N)cc2)c1 | inactive |
| O=C(Nc1ccc(S(=O)(=O)N2CCCC2)cc1Cl)C1=COCCO1 | inactive |
| COc1ccc2[nH]cc(CCNc3ncnc4ccc(-c5ccccc5CN(C)C)cc34)c2c1 | inactive |
| Cc1cc(C)c2c(n1)nn1c(N3CCN(c4cccc(Cl)c4)CC3)cc(C)nc21 | 100 nM (active) |
| CCOc1ccc(-n2c(SC(C)C(=O)OC)nc3c(c2=O)SCC3)cc1 (stereo not drawn) | inactive |
| O=C(/C=N/O)Nc1ccccc1 | inactive |
| CSCC[C@H](NC(=O)NCc1cccs1)C(=O)O | inactive |
| CCOc1ccc(-c2cn(S(=O)(=O)c3cccc4nsnc34)nc2N)cc1 | inactive |
| O=C(c1cnccn1)N1CCC2(CCCN(Cc3ccccc3)C2)CC1 | inactive |
| CCNC(=O)c1c(O)c2cccc3c2n(c1=O)CC3 | 17 nM (active) |
| CC(C)(C)NC(=O)NC(=O)COC(=O)Cn1c(C(F)(F)F)nc2ccccc21 | inactive |
| CCS(=O)(=O)n1nc(-c2ccc(OC)cc2)nc1SC | inactive |
| CCS(=O)(=O)N1CCCC(C(=O)NCc2ccc(C)cc2)C1 (stereo not drawn) | inactive |
| O=C1NC(c2ccncc2)Nc2sc3c(c21)CCCC3 (stereo not drawn) | 59 nM (active) |
| C=CCn1c(COc2cccc3cccnc23)nnc1SCC(=O)OC | inactive |

| SMILES | max dye-equivalent concentration |
| --- | --- |
| O=C(NCc1cccs1)C1CCN(S(=O)(=O)c2ccc3c(c2)OCCO3)CC1 | inactive |
| C=CCn1c(N)c(C(=O)OCC(C)C)c2nc3ccccc3nc21 | 3300 nM (active) |
| O=C(NCCN=C1NS(=O)(=O)c2ccccc21)c1ccc(S(=O)(=O)N2CCOCC2)cc1 | inactive |
| COc1ccc(-c2n[nH]c(C)c2-c2ccc(OC)c(OC)c2)c(O)c1 | inactive |
| CCn1c(=N)c(S(=O)(=O)c2ccc(F)cc2)cc2c(=O)n3ccccc3nc21 | 590 nM (active) |
| COc1ccc(CCN2C(=O)c3[nH]nc(-c4ccccc4O)c3C2c2ccc(C)cc2)cc1OC (stereo not drawn) | 110 nM (active) |
| c1cncc(-c2nc(N3CCNCC3)c3ccccc3n2)c1 | inactive |
| COC(=O)C1=C(N)Oc2cc(C)oc(=O)c2C1c1cccnc1 (stereo not drawn) | inactive |
| COc1ccc(NC(=O)N2CC3(CCN(C(C)=O)CC3)C2)cc1 | inactive |
| COc1ccc2c(CC(=O)Nc3nnc(C4CC4)s3)coc2c1 | 11 nM (active) |
| CN(C)CCCNc1c2c(c(C#N)c3nc4ccccc4n13)CCC2 | 98 nM (active) |
| NC(=O)COc1ccc2c3c(c(=O)oc2c1)CCCCC3 | 26 nM (active) |
| CC(C(=O)Nc1ccccc1-c1ccccc1)N1CCOCC1 (stereo not drawn) | inactive |
| COc1ccc2c(c1)CCc1c(C(=O)Nc3c(C)n(C)n(-c4ccccc4)c3=O)noc1-2 | inactive |
| COc1ccccc1NC(=O)c1ccc(C)s1 | inactive |
| CC(=O)N1CCC2(CC1)CCN(c1ccncc1)CC2 | inactive |
| CCCCCn1c(SCCC(C)C)nc2c1c(=O)[nH]c(=O)n2C | inactive |
| CCOC(=O)c1ccc(NC(=O)CSc2ncccn2)cc1 | inactive |
| O=C(CSc1nnc(-c2ccco2)n1CC1CCCO1)c1ccccc1 (stereo not drawn) | inactive |
| Cc1ccc(C(=O)CS(C)(=O)=O)cc1 | 20 nM (active) |
